# Data published in PubChem BioAssay.
# Activity calls are given as the source filed them. Unless noted, how the calls were made is not given here.
# Assays:
# [1] = resazurin metabolic signal in HepG2 cells – cell-based, resazurin fluorescence, 24 h, PK04 Diversity Set, profiling panel (AID 1172); details: HepG2 viability, higher = more signal
# [2] = budding yeast growth changes without added modifier – OD600, strain BY4716, 24 h, basal condition, primary screen (AID 1173); details: S. cerevisiae BY4716 growth, OD600, 24 h; higher = more signal, called active from +8 up or from −8 down
# [3] = viability profiling in MM1S myeloma cells – cell-based, resazurin fluorescence, basal, 24 h, PK04 Diversity Set, profiling panel (AID 1174); details: higher = more signal, called active from +8 up or from −8 down;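 further: MM1S multiple myeloma cell line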
# [4] = target: Dihydroorotate dehydrogenase (quinone), mitochondrial (Plasmodium falciparum (isolate 3D7)) (UniProt Q08210); assay: inhibition of P. falciparum DHODH – biochemical, C-terminal His tag, absorbance 600 nm, primary screen (AID 1175); details: PfDHODH enzyme, DCIP absorbance 600 nm; higher = more signal, called active from +8 up or from −8 down;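 further: recombinant parasite enzyme with a five histidine tag at its C terminus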
# [5] = inhibition of PAO1 biofilm formation – strain PAO1, LB-PBS medium, absorbance 600 nm, primary screen (AID 1176); details: P. aeruginosa PAO1 growth/biofilm, A600, 12 h; higher = more signal
# [6] = growth modulation of vineyard yeast isolate – strain RM11-1a, OD600, basal, 24 h, primary screen (AID 1177);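 further: cultures grown under basal conditions with no added stressor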; details: S. cerevisiae RM11-1a growth, OD600, 24 h; higher = more signal, called active from +8 up or from −8 down
# [7] = growth of efflux-deficient E. coli DRC39 – strain DRC39, OD650, 24 h, E. coli filamentation inducers, primary screen (AID 1178);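 further: growth measured as culture turbidity by optical density at 650 nm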; details: E. coli DRC39 acrAB, higher = more signal, called active from +8 up or from −8 down
# [8] = growth of efflux-deficient E. coli DRC39 – strain DRC39, OD650, 48 h, E. coli filamentation inducers, primary screen (AID 1179);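 further: screen aims at cell division blockers that make cells filament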; details: E. coli DRC39 delta-acrAB growth, higher = more signal, called active from +8 up or from −8 down
# [9] = viability profiling in RPMI8226 myeloma cells – cell-based, resazurin fluorescence, basal, 24 h, PK04 Diversity Set, profiling panel (AID 1180); details: higher = more signal;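 further: RPMI8826 multiple myeloma cell line at 5000 cells per well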
# [10] = target: E3 ubiquitin-protein ligase XIAP (Homo sapiens) (UniProt P98170); assay: small molecules binding XIAP protein – biophysical, small-molecule microarray, fluorescence 635 nm, primary screen (AID 1181); details: higher = more signal;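 further: score merges 667 nm emission and signal to noise over triplicate slides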
# [11] = tested on: XIP peptide (Xip251-270) binding; assay: XIP fragment 251-270 binding compounds – biochemical, small-molecule microarray, fluorescence 635/667 nm, 0.1 µg/mL protein, primary screen (AID 1182); details: fluorescent protein binding, 635 nm, higher = more signal, called active from +8 up or from −8 down
# [12] = tested on: XIP peptide (Xip251-270); assay: compounds binding XIP fragment 251-270 – biochemical, small-molecule microarray, fluorescence 635/667 nm, 0.5 µg/mL protein, primary screen (AID 1183); details: fluorescence 635 nm, higher = more signal
# [13] = blood-stage malaria parasite viability loss – strain 3D7, DAPI fluorescence, 100 nL, primary screen (AID 1184);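 further: parasites grown inside human red blood cells in medium with human serum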; details: P. falciparum 3D7 growth, 3 d, higher = more signal
# [14] = target: Homeobox protein Hox-A13 (Mus musculus) (UniProt Q62424); assay: disruptors of Hoxa13 oligonucleotide interaction – biochemical, fluorescence polarization, labeled oligonucleotide, primary screen (AID 1185); details: Hoxa13:DNA binding, 15 min, higher = more signal, called active from +8 up or from −8 down
# [15] = blockers of DNA damage checkpoint Chk1 activation – imaging, HeLa, hydroxyurea, phospho-Chk1 antibody, percent positive cells, primary screen (AID 1186); details: hydroxyurea-induced phospho-Chk1 immunofluorescence imaging, higher = more signal
# [16] = blockers of DNA damage checkpoint Chk1 activation – imaging, HeLa, hydroxyurea, phospho-Chk1 nuclear intensity, primary screen (AID 1187); details: hydroxyurea-induced phospho-Chk1 immunofluorescence imaging, higher = more signal
# Homeobox protein Hox-A13 (Mus musculus), sequence (Q62424 whole entry, looked up): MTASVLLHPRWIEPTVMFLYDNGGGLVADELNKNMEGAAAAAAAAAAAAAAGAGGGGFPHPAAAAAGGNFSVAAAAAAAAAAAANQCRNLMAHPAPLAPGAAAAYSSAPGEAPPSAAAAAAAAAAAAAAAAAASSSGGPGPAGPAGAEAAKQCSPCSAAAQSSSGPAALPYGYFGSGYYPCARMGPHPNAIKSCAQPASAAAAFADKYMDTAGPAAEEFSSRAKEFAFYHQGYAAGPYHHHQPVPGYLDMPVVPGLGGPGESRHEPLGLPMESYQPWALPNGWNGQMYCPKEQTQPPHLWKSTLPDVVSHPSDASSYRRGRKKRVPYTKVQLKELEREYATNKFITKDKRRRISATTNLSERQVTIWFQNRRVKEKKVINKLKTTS
# Dihydroorotate dehydrogenase (quinone), mitochondrial (Plasmodium falciparum (isolate 3D7)), sequence (Q08210 whole entry, looked up): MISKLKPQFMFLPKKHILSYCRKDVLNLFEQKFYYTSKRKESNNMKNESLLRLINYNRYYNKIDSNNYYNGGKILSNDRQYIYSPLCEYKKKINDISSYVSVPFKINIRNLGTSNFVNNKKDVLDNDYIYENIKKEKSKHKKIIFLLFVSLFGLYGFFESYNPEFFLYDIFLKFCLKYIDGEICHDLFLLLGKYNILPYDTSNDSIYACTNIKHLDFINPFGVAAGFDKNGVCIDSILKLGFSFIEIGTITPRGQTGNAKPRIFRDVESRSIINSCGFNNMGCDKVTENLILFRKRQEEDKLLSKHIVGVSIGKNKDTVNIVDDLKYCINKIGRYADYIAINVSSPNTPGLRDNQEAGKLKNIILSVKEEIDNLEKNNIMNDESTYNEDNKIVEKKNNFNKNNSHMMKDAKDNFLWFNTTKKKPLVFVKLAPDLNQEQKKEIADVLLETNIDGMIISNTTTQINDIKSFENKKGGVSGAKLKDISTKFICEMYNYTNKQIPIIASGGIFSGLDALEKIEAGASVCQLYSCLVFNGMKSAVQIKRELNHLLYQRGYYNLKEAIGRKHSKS
# E3 ubiquitin-protein ligase XIAP (Homo sapiens), sequence (P98170 whole entry, looked up, the tested form may be a part): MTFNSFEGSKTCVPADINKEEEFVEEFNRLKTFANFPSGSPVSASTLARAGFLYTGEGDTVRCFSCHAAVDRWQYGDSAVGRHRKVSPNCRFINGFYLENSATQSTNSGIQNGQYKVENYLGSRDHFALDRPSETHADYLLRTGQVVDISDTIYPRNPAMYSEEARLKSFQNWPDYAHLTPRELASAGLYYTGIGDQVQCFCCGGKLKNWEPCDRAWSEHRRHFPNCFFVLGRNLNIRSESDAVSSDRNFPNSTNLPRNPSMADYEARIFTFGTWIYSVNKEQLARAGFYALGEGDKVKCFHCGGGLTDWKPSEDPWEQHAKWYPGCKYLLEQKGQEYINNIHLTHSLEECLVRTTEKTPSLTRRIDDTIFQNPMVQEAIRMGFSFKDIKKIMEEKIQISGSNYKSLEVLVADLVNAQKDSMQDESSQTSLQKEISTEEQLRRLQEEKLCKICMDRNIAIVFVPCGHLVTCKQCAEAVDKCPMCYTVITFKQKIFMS
Compound,z-score [1],z-score [2],z-score [3],composite z-score [4],z-score [5],z-score [6],z-score [7],z-score [8],z-score [9],composite z-score [10],composite z-score [11],composite z-score [12],z-score [13],z-score [14],z-score [15],z-score [16]
[N-]=[N+]=NCc1ccccc1[C@H]1OC(c2ccc(OCCCO)cc2)=N[C@@]1(Cc1ccccc1)C(=O)N1CCOCC1,1.35,-2.25 (inactive),-0.0295 (inactive),0.222 (inactive),0.841 (inactive),0.176 (inactive),-0.0844 (inactive),-1 (inactive),0.349,0.0578,0.0472 (inactive),0.667,-2.62,-3.37 (inactive),-0.11 (inactive),-0.185 (inactive)
CCCCCCCCCCC(O)C1C=CC2C(=O)N(C)C(=O)C2N1N1CCCCC1 (centres undefined),-1.36,0.447 (inactive),-1.35 (inactive),1.24 (inactive),0.944 (inactive),1.53 (inactive),-0.619 (inactive),-0.373 (inactive),-1.18,0.0264,0.0477 (inactive),0.0634,-0.152,-4.08 (inactive),0.552 (inactive),0.303 (inactive)
O=C1O[C@H](c2ccccc2)[C@H](c2ccccc2)N2[C@H]1[C@@H](C(=O)N1CCN(c3ncccn3)CC1)[C@]1(C(=O)Nc3ccccc31)[C@H]2c1ccc(O)cc1,-0.291,0.688 (inactive),-0.73 (inactive),0.447 (inactive),0.641 (inactive),2.29 (inactive),0.179 (inactive),0.481 (inactive),-1.2,-0.13,0.0016 (inactive),0.458,-0.976,-1.2 (inactive),0.746 (inactive),1.46 (inactive)
COCCOC(=O)N1C(=O)[C@@]2(c3cc(C#CCC(C(=O)OC)C(=O)OC)ccc31)[C@H](C(=O)N1CCc3cc(OC)c(OC)cc3C1)[C@H]1C(=O)O[C@H](c3ccccc3)[C@H](c3ccccc3)N1[C@@H]2c1ccc(O)cc1,0.227,0.541 (inactive),-0.0494 (inactive),-0.0728 (inactive),-0.0757 (inactive),1.34 (inactive),0.992 (inactive),0.199 (inactive),-0.888,-0.0034,0.596 (inactive),0.676,-2.02,-1.46 (inactive),0.182 (inactive),0.424 (inactive)
COCCOC(=O)N1C(=O)[C@@]2(c3cc(C#CC4=CCCCC4)ccc31)[C@H](c1ccccc1OCCO)N1[C@H](c3ccccc3)[C@H](c3ccccc3)OC(=O)[C@H]1[C@@H]2C(N)=O,-0.625,-0.431 (inactive),-2.78 (inactive),-0.176 (inactive),1.06 (inactive),0.486 (inactive),0.484 (inactive),-0.955 (inactive),-5.01,0.126,-0.0632 (inactive),0.558,-2.27,-0.721 (inactive),-0.254 (inactive),-0.167 (inactive)
[N-]=[N+]=NCc1ccccc1C[C@]1(C(=O)NCc2ccccc2)N=C(c2ccc(OCCCO)cc2)O[C@H]1c1ccccc1CN=[N+]=[N-],-0.907,0.831 (inactive),-0.153 (inactive),0.238 (inactive),1.32 (inactive),0.832 (inactive),3.04 (inactive),1.01 (inactive),-0.28,-0.0559,0.99 (inactive),0.628,-2.24,4.04 (inactive),-0.347 (inactive),0.0031 (inactive)
CCCCC(O)C1C=CC2C(=O)NC(=O)C2N1Nc1ccc(Cl)cc1Cl (centres undefined),-2.57,-16.6 (active),-2.26 (inactive),-0.2 (inactive),0.546 (inactive),-5.12 (inactive),-0.818 (inactive),-1.31 (inactive),-2.01,-0.272,-0.0109 (inactive),-0.405,-0.565,-4.78 (inactive),-0.515 (inactive),-0.438 (inactive)
O=C1C2C=CC(C(O)c3cccc(O)c3)N(Nc3ccccc3F)C2C(=O)N1c1ccccc1 (centres undefined),0.244,-14.7 (active),-0.343 (inactive),-2.46 (inactive),1.22 (inactive),-7.32 (inactive),0.684 (inactive),0.573 (inactive),0.133,0.0345,1.62 (inactive),0.632,-1.33,-3.57 (inactive),-0.388 (inactive),-1.33 (inactive)
CC(C)CNC(=O)[C@@H]1c2ccccc2C(=O)N(C(C)C)[C@H]1c1ccc(CO)cc1,0.0161,0.294 (inactive),0.334 (inactive),-1.57 (inactive),0.348 (inactive),-1.19 (inactive),0.855 (inactive),1.76 (inactive),0.609,-0.0434,-0.885 (inactive),0.93,0.643,-0.0386 (inactive),-0.586 (inactive),-0.784 (inactive)
